PubChem BioAssay (Tox21)
Records with an inconclusive call do not appear. Where a call stands in place of a potency, no number is given. Activity calls are given as the source filed them. Calls follow the shape of the dose curve; as a rule, active = well fitted cell-killing curve with a large enough effect in the repeat runs; inconclusive = weak or mixed curves, or effect the other way; inactive = flat fitted curve, though single readings scatter.

Assay: qHTS RealTime-Glo MT Cell Viability Assay in HEK293 cells - 0 hour (AID 1224880); also: nearly all actives have a fitted effect of over 45% in size
Details: RealTime-Glo luminescence; series mostly up to 76.8 µM
Source text: U.S. Tox21 Program National Center for Advancing Translational Sciences [NCATS] NIH Chemical Genomics Center [NCGC] U.S. Environmental Protection Agency [EPA] National Institutes of Environmental Health Sciences [NIEHS] National Toxicology Program [NTP] U.S. Food and Drug Administration [FDA] Tox21 Assay Overview: Measure of cell viability is critical in the cell-base assay. Analysis of cell viability is necessary for the characterization of cell responses to cytotoxic drugs and environmental stress. A RealTime-Glo MT Cell Viability Assay to monitor cell viability in real time of continues cell culture during 40 hours of compound treatment was used to screen Tox21 10K library compounds in Hek293 cells. The RealTime-Glo MT Cell Viability Assay is a nonlytic, homogeneous, bioluminescent method to measure cell viability in real time using a simple, plate-based method. The assay involves adding NanoLuc luciferase and a cell-permeant prosubstrate to cells in culture. Viable cells reduce the proprietary prosubstrate to generate a substrate for NanoLuc luciferase. This substrate diffuses from cells into the surrounding culture medium, where it is rapidly used by the NanoLuc Enzyme to produce a luminescent signal. The signal correlates with the number of viable cells, making the assay well suited for cytotoxicity studies.
Tox21 Assay Protocol Summary: The mixture of Hek293 cell suspension and reagents were dispensed at 600cells/6 ul/well in 1536-well tissue culture treated black solid bottom plates using a Multidrop dispenser. After the assay plates were incubated at a 37 C/5% CO2 incubator for 5 hours, 23 nL of compounds dissolved in DMSO, positive and negative controls was transferred to the assay plate by a pintool work station. The plates were incubated at 37 C for 40 hours. The luminescence intensity were measured at 0h, 8h, 16h, 24h, 32h and 40h time points using ViewLux plate reader during compound treatment.
Potency is read from the fitted curve at half-maximal effect.

SMILES | Potency
O=C(c1ccc(Cl)cc1)c1ccc(Cl)cc1 | inactive
Clc1nc2ccccc2nc1Cl | inactive
CC1(COc2ccc(CC3SC(=O)NC3=O)cc2)CCCCC1 (stereo not given) | inactive
Oc1ccc(Oc2ccccc2)cc1 | inactive
CC(C)(C)c1ccc(CCC=O)cc1 | inactive
Nc1ccc(F)cc1F | inactive
CCCCCCCCC(=O)OCC(C)OC(=O)CCCCCCCC (stereo not given) | inactive
CCCCOC(=O)CC#N | inactive
C=CCCC | inactive
O=C(Nc1ccccc1)c1cc([N+](=O)[O-])ccc1Cl | inactive
O=C(Cl)c1cc(Cl)cc(Cl)c1 | inactive
O=C(OCCOCCOCCOC(=O)c1ccccc1)c1ccccc1 | inactive
CC1(C)CC(=O)CC(C)(C)N1 | inactive
O=C(c1ccco1)N1CCNCC1 | inactive
CCOC(OCC)OCC | inactive
Clc1ccccc1-c1nc(-c2ccncc2)no1 | inactive
O=c1[nH][nH]c2ccccc12 | inactive
CCCC(=O)OCc1ccccc1 | inactive
C=C(C)C(=O)OCCCCCCCCCCOC(=O)C(=C)C | inactive
CCN(CC)CC(=O)OCC(=O)[C@@]1(O)CC[C@H]2[C@@H]3CCC4=CC(=O)CC[C@]4(C)[C@H]3[C@@H](O)C[C@@]21C | 1.9 µM (active)

SMILES | Potency
CC(C)C/C=C(\C=O)c1ccccc1 | inactive
OCC(O)c1ccccc1 (stereo not given) | inactive
Cc1ccc2c(Cl)cc(Cl)c(O)c2n1 | inactive
Clc1cc(Cl)c2c(c1)N=C1CCCCCN1C2 | inactive
O=C(O)c1cc(C(=O)O)cc([N+](=O)[O-])c1 | inactive
C[C@H](N)C(=O)N[C@@H](C)C(=O)NC1[C@H]2CN(c3nc4c(cc3F)c(=O)c(C(=O)O)cn4-c3ccc(F)cc3F)C[C@@H]12 (stereo not given in full) | inactive
CC1(C)CC(O)CC(C)(C)N1[O] | inactive
Cc1c(Cl)cccc1[N+](=O)[O-] | inactive
COC(=O)Cc1cccc2ccccc12 | inactive
Oc1ccc(CCNCCCCCCNCCc2ccccc2)cc1O | inactive
C[C@H]1C[C@H]2[C@@H]3CCC4=CC(=O)C=C[C@]4(C)[C@@]3(F)[C@@H](O)C[C@]2(C)[C@@]1(O)C(=O)COP(=O)(O)O | inactive
O=S(=O)(O)c1cc(Cl)c(Cl)cc1Cl | inactive
Sc1nc(S)nc(S)n1 | inactive
O=c1c2ccccc2oc2ccccc12 | inactive
CC(O)C(C)O (stereo not given) | inactive
COc1ccc(/C(C)=C/C(=O)O)c(OC)c1 | inactive
C[Si](C)(C)O[Si](C)(C)O[Si](C)(C)C | inactive
CC(COc1ccccc1)NC(C)C(O)c1ccc(O)cc1 (stereo not given) | inactive
CCCCCCCCCCCCCCCCN | inactive
CCc1cnc(C(=O)O)c(C(=O)O)c1 | inactive
